Compound activity from PubChem BioAssay.
An excerpt weighted towards active compounds, which were near 9% of everything screened.
ALDH1A1 inh = inhibitors of human aldehyde dehydrogenase 1A1 | P00352 | Purified ALDH1A1, NADH fluorescence, propionaldehyde substrate | Potency, µM (highest dose often 75.3 µM), for inactives: top-dose activity, negative = inhibition, most hits filed as inhibitors | 220,000 compounds, 7.3% hits;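 note: potency is the fitted concentration of half-maximal effect; plate controls were no enzyme wells and a reference inhibitor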
IMPase inh = cell-permeable inhibitors of inositol monophosphatase (IMPase) | inhibition (IP1 accumulation), % at 46.1 µM | 120,000 tested, under 10 active | AID 901 | P97697 | CHO-M1 cells, IP1 accumulation, HTRF TR-FRET ratio; active = well fitted curve in the direction sought with a large enough effect in the signal ratio, not every such curve was filed as active; inconclusive = small, poorly fitted or top-dose-only effect, or a change in a side signal; inactive = no such curve, though single readings can be large or run the other way; the % refers to the signal ratio;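 note: cells stimulated with carbachol in lithium chloride buffer; plate controls were DMSO basal wells for no effect and reference inhibitor wells for full effect; higher means more IMPase inhibition seen as more IP1 and lower FRET ratio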
Target sequence (P97697 whole entry, looked up): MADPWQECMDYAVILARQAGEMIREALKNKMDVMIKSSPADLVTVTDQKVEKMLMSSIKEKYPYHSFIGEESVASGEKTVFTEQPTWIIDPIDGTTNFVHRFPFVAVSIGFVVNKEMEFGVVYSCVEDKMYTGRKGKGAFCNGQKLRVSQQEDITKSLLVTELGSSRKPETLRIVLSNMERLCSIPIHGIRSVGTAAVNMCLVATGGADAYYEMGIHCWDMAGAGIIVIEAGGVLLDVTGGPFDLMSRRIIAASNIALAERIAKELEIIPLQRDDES
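Carbachol-driven Gq signalling in CHO-M1 cells (2000/well) generates IP1. Compounds that block IMPase raise IP1 and so reduce the FRET signal from Eu-anti-IP1 and d2-IP1 after a 10 min room-temperature lysis.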
HPGD inh = blocks human HPGD enzyme activity | P15428 | purified HPGD, NADH fluorescence kinetic, PGE2 substrate | Potency, µM, for the others: at the highest dose activity change, negative = inhibition, most hits filed as inhibitors | 150,000 compounds, 4.3% hits | AID 894; note: potency is the fitted concentration of half-maximal effect
Target sequence (P15428 whole entry, looked up): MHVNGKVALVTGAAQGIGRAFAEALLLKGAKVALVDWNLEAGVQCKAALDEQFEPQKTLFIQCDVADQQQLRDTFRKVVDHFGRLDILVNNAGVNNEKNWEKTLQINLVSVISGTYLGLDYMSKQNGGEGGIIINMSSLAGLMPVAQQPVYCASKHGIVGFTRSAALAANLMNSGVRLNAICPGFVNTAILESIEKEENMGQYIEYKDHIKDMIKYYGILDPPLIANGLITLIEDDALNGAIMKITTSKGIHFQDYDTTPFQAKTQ
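20 nM HPGD preincubated 15 min at room temperature with compound in 50 mM Tris-HCl pH 8, 0.01% Tween 20. Started with 1 mM NAD+ and 30 uM prostaglandin E2; NADH fluorescence (360/450 nm) read 5 times over 30-s intervals, last minus first.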
An asterisk follows results filed as active; ? = inconclusive; · = no result given; [ ] = remark or other dose. Unless noted, calls come from the whole dose curve; as a rule, active = well fitted inhibition curve with a large enough effect (not every such curve was filed as active); inconclusive = small, poorly fitted or top-dose-only effect, or another doubt; inactive = no such curve, though single readings can be large or run the other way. Unless noted, % is set by controls: 0 for no effect and ±100 for the full control effect.

SMILES	ALDH1A1 inh	IMPase inh	HPGD inh
CCOC(=O)c1cc2cc(CC(=O)c3ccc(OCC)cc3O)ccc2o1	12.8%	-1.9	-10.3%
CC(C)CCN(C(=O)CNC(=O)c1ccco1)C(C(=O)NC1CCCCC1)c1ccco1 (stereo unspecified)	-33.6%	6.4	-2.9%
COc1cc(CNn2c(C)n[nH]c2=S)cc(Cl)c1OCc1ccc(F)cc1	-0.6%	2.1	12.6µM*
CCOC(=O)c1ccc(Cn2c(-c3ccccc3)nnc2-c2ccccc2)o1	?	9.8	-19.5%
Cn1cnnc1SCC(=O)c1ccc(O)c(O)c1	-6.9%	·	·
Cc1cc(=O)[nH]n(CCO)c1=O	-7.9%	·	·
Cc1nn2c(COc3ccc(NC(=O)C(C)C)cc3)nnc2c2ccccc12	-5.7%	·	·
O=C(NNC(=S)NCc1ccc(Cl)cc1)c1ccc(Br)o1	-0.5%	·	·
CCn1nnnc1-c1ccc(OC)c(S(=O)(=O)Nc2ccc(C(=O)OC)cc2)c1	7.08µM*	24.6	-7.5%
CC(C)(Oc1ccc(Cl)cc1)C(=O)O	11.5%	-5.2	-1.8%
O=C(NCc1cccnc1)C1c2ccccc2C(=O)N1C1CCCC1 (stereo unspecified)	-6.3%	-2.5	-3.7%
O=C(NCc1cccc(Cl)c1)c1ccc2c(c1)SC1=NS(=O)(=O)CCN12	1.2%	·	·
COC(=O)CC1=NN(c2ccc(OC)cc2)C(=O)/C1=C\c1ccc(Cl)cc1	-10.8%	·	25.1µM*
CC(C)(C)n1nnnc1CN(Cc1ccc(F)cc1)Cc1ccco1	14.1µM*	9.1	-1.4%
N#CC1=C(N)N(c2ccccc2Sc2ccccc2)C(=O)C1	?	12.7	-9.3%
CCOC(=O)CC(=O)NC1(Cc2ccc(O)cc2)CCCCC1	11.0%	·	·
COc1ccc(C)cc1NC(=O)CN(c1cc(C(F)(F)F)ccc1Cl)S(C)(=O)=O	·	13.1	·
CC(=O)c1cccc(S(=O)(=O)N2CCCC(c3nc(-c4ccc(C)o4)no3)C2)c1 (stereo unspecified)	10µM*	8.8	-27.0%
CCCCNCc1cc(OCC)c(OCC)cc1Br	2.3%	·	·
COc1ccccc1NC(=O)CCN1CCC(C(N)=O)CC1	·	-1.4	·
CCCCSc1nnc2c(n1)OC(c1ccc(Br)s1)N(C(C)=O)c1ccccc1-2 (stereo unspecified)	·	1.8	·
COc1ccc(CNc2cc(-c3cccnc3)ncn2)c(OC)c1	-7.1%	·	·
CCCN(c1ccc(C(C)C)cc1)S(=O)(=O)c1ccc2c(c1)CCN2C(=O)CC	·	2.5	·
CCOC(=O)CN1CCS(=O)(=O)CC1	7.7%	·	·
CSc1ccccc1C(=O)Nc1nccs1	?	-4.0	15.8µM*
SMILES	ALDH1A1 inh	IMPase inh	HPGD inh
Cc1ccc2cc(C(c3nnnn3C3CCCC3)N3CCN(c4ccccc4)CC3)c(=O)[nH]c2c1 (stereo unspecified)	8.91µM*	9.0	-9.0%
O=C(CCC1CCCCC1)Nc1ccccc1O	?	-0.6	20µM*
O=C(/C=C/c1ccc(N2CCCCC2)c([N+](=O)[O-])c1)c1ccc(O)cc1	25.1µM*	·	·
CC(=O)c1cccc(N(CC(=O)N2CCCCC2)S(C)(=O)=O)c1	0.7%	-4.1	-3.8%
O=C(CSc1nc2ccccc2s1)Nc1cc(S(=O)(=O)N2CCOCC2)ccc1Cl	22.4µM*	13.9	-31.3%
O=C(O)[C@H]1NCCC[C@H]1C(=O)O	-3.7%	·	-12.9%
C=CCn1c(=O)/c(=C/c2cc(OC)c(OC)c(OC)c2)s/c1=C(/C#N)c1nc2ccccc2n1C	1.41µM*	1.8	-26.1%
COc1ccc(C(C[N+](=O)[O-])c2c(-c3ccccc3)cc3ccccn23)cc1OC (stereo unspecified)	-2.5%	22.5	2.1%
S=c1[nH]c(-c2ccccc2)cs1	3.55µM*	·	·
CC(C)NC[C@@H](O)c1ccc(O)c2ncccc12	-6.3%[13.5 µM]	·	-1.0%
Fc1ccc(NC(=S)NCc2cccnc2)cc1	9.4%	·	·
COc1ccc(C(=O)CN2CCN(S(=O)(=O)c3cccc([N+](=O)[O-])c3)CC2)cc1OC	20µM*	3.7	?
CCCSC1=C(C#N)C(c2ccccc2C)CC(=O)N1 (stereo unspecified)	?	-0.9	?
CCOC(=O)/C(C(=O)Nc1ccccc1Cl)=C1/NC(C)(C)Cc2ccccc21	14.1µM*	-6.3	-25.6%
Cc1ccc(NNC2CC(=O)N(c3cccc(Cl)c3)C2=O)cc1 (stereo unspecified)	25.1µM*	·	·
Cc1cccc2sc(NC(=O)C3CCCN(S(=O)(=O)c4cccc5nonc45)C3)nc12 (stereo unspecified)	3.1%	-2.3	-13.4%
COc1cccc(-n2nnc3c(=O)n(Cc4ccccc4F)cnc32)c1	?	-1.1	5.62µM*
COc1ccc(C(=O)/C=C/c2ccc(OC)c(O)c2)c(F)c1	4.1%	4.2	31.6µM*
Cc1nc(SCC(=O)OCc2ccccc2)c(C#N)c(-c2ccccc2)c1C(=O)Nc1ccccc1	20µM*	-11.4[1.84 µM]	-14.0%
COc1ccc(C(=O)c2ccccc2)cc1Br	-14.9%	?	?
CC1(C)Cc2ccccc2-c2nnc(SCC(=O)Nc3nc4ccccc4s3)n21	0.7%	3.2	-6.3%
CCOC(=O)Cn1nnnc1CN1CCN(c2ccc(OC)cc2)CC1	-8.0%	·	·
CC(Oc1ccccc1)C(=O)Nc1ccc(S(=O)(=O)NCC2CCCO2)cc1 (stereo unspecified)	12.9%	-2.0	-5.7%
c1coc(-c2nnc(SCc3cn4ccccc4n3)o2)c1	4.8%	4.5	-12.3%
Cc1cc(N2CCN(C)CC2)nc2ccc(NC(=O)CCC(=O)NCc3ccco3)cc12	?	2.9	?
SMILES	ALDH1A1 inh	IMPase inh	HPGD inh
COc1ccc(-c2ccc(/C=C3/C(=N)N4C=CSC4=NC3=O)o2)c([N+](=O)[O-])c1	7.0%	-7.0	?
O=c1c2c(n3cnnc3n1-c1ccccc1)-c1ccccc1CC21CCCCC1	20µM*	-12.6	-16.7%
CC1=C(C)C[C@@]23CCCN2C(=O)CCC[C@H]3C1	?	·	5.4%
COC(=O)c1c(C)nc(C)c(C(=O)OC)c1-c1ccc(OC)c(OC)c1	15.9%	·	·
S=C(Nc1ccccc1Cl)N1CCOCC1	2.5%	·	-10.8%
O=C(O)CCCC(=O)Nc1ccc(OCc2nc3ccccc3s2)cc1	1.78µM*	·	·
CCN1C(=O)[C@H]2[C@H]3[C@H](O)[C@H](O)C/C(=N/OCC[C@H]4C=C[C@H](OC(C)=O)[C@@H](COC(C)=O)O4)[C@@H]3CC[C@@H]2C1=O	-3.1%[13.5 µM]	·	·
CC12CCC(C(=O)NCc3ccco3)(OC1=O)C2(C)C (stereo unspecified)	?	-2.7	-10.3%
Cc1cccc(-c2n[nH]c(=S)n2/N=C/c2ccc(C)o2)c1	?	·	15.8µM*
